{"source": "PubChem BioAssay", "key": {"[1]": {"assay": "growth inhibition of DIPG glioma cells, dose response, cell-based, SU-DIPG-XVII, MIPE5.0, CellTiter-Glo, qHTS (AID 1347060; cut-off not given, nearly all actives have AC50 up to about 26 µM;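 further: cells exposed to compound for 48 hours before viability readout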)", "conditions": "SU-DIPG-XVII viability, CellTiter-Glo ATP luminescence"}, "[2]": {"assay": "growth inhibition of DIPG glioma cells, dose response, cell-based, SU-DIPG-XIII, MIPE4.0, CellTiter-Glo, qHTS (AID 1347061; cut-off not given, nearly all actives have AC50 up to about 37 µM;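 further: cells exposed to compound for 48 hours before readout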)", "conditions": "SU-DIPG-XIII viability, CellTiter-Glo ATP luminescence"}, "[3]": {"assay": "growth inhibition of DIPG glioma cells, dose response, cell-based, JHH-DIPG-1, MIPE4.0, CellTiter-Glo, qHTS (AID 1347062; cut-off not given, nearly all actives have AC50 up to about 27 µM;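 further: cells exposed to compound for two days before readout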)", "conditions": "JHH-DIPG-1 viability, CellTiter-Glo ATP luminescence"}, "[4]": {"assay": "growth inhibition of DIPG glioma cells, dose response, cell-based, SU-DIPG-IV, MIPE4.0, CellTiter-Glo, qHTS (AID 1347063; cut-off not given, nearly all actives have AC50 up to about 30 µM;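 further: compound exposure lasted 48 hours before the viability readout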)", "conditions": "SU-DIPG-IV viability, CellTiter-Glo ATP luminescence"}, "[5]": {"assay": "growth inhibition of DIPG glioma cells, dose response, cell-based, SU-DIPG-XIII, MIPE5.0, CellTiter-Glo, qHTS (AID 1347064; cut-off not given, nearly all actives have AC50 up to about 23 µM;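 further: cells exposed to compound for 48 hours before the viability read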)", "conditions": "SU-DIPG-XIII viability, CellTiter-Glo ATP luminescence"}, "[6]": {"assay": "viability loss in pontine glioma line – cell-based, SU-DIPG-XXV, MIPE5.0, CellTiter-Glo, qHTS, dose response (AID 1347065; cut-off not given, nearly all actives have AC50 up to about 26 µM;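 further: cells exposed to compound for 48 hours before ATP readout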)", "conditions": "CellTiter-Glo ATP luminescence"}, "[7]": {"assay": "SU-DIPG-VI glioma cell viability, MIPE4.0 library, CellTiter-Glo luminescence, qHTS (AID 1347066; cut-off not given, nearly all actives have AC50 up to about 30 µM;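 further: cells exposed to compound for 48 hours before readout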)", "conditions": "CellTiter-Glo ATP luminescence"}, "[8]": {"assay": "JHH-DIPG-1 glioma cell viability, MIPE5.0 library, CellTiter-Glo luminescence, qHTS (AID 1347067; cut-off not given, nearly all actives have AC50 up to about 26 µM;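 further: cells exposed to compound for 48 hours before readout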)", "conditions": "JHH-DIPG-1 glioma viability, CellTiter-Glo ATP luminescence"}, "[9]": {"assay": "SU-DIPG-XXV glioma cell viability, MIPE5.0 library, qHTS (AID 1347068; cut-off not given, nearly all actives have IC50 up to about 30 µM;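 further: cells exposed to compound for 48 hours before viability readout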)"}, "[10]": {"assay": "ovarian cancer cell viability with rucaparib, profiling panel, oncology-focused library, rucaparib conditional (AID 1508598)", "conditions": "patient-derived ovarian cancer cells, CellTiter-Glo viability, 144 h, stronger effect = lower value"}, "[11]": {"assay": "sensitizers of A549 cells to miR-34 induction, primary screen, imaging, A549 dox-inducible miR-34, nuclei and caspase counts (AID 1347080;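 active means compounds whose cell count with miR-34 switched on is under 0.7 times the count with it off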)", "conditions": "A549 miR-34 inducible, Hoechst nuclei count, 48 h"}, "[12]": {"assay": "survival rescue of mitochondrial mutant cells in low glucose, primary screen, MELAS cybrids, Rieske KO mouse fibroblasts, CellTiter-Glo (AID 1508586;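 active means mean z-score across replicates of 1.96 or higher in either the MELAS or the Rieske mutant cell line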;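 further: z relative to plate mean and SD of compound and empty wells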)"}}, "note": "Inconclusive results are not listed. The source made the active and inactive calls.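 How the source made its calls, unless noted: active means normalized viability below 100% at a tested concentration; inactive means the rest.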"}
{"smiles": "Cc1nc(Nc2n[nH]c3c2CN(C(=O)N[C@H](CN(C)C)c2ccccc2)C3(C)C)c2sccc2n1", "values": [{"measurement": "AC50", "setting": "[1]", "result": "3720 nM (active)"}, {"measurement": "AC50", "setting": "[2]", "result": "10500 nM (active)"}, {"measurement": "AC50", "setting": "[3]", "result": "2090 nM (active)"}, {"measurement": "AC50", "setting": "[4]", "result": "2960 nM (active)"}, {"measurement": "AC50", "setting": "[5]", "result": "1180 nM (active)"}, {"measurement": "AC50", "setting": "[6]", "result": "2090 nM (active)"}, {"measurement": "AC50", "setting": "[7]", "result": "8330 nM (active)"}, {"measurement": "AC50", "setting": "[8]", "result": "2950 nM (active)"}, {"measurement": "IC50", "setting": "[9]", "result": "4170 nM (active)"}, {"measurement": "viability", "setting": "[10]; at 0.000305 µM, OCI-C5x cells, with rucaparib 10 µM, 100% = cells with rucaparib alone", "result": "107% (inactive)"}, {"measurement": "viability", "setting": "[10]; at 0.000305 µM, OCI-C5x cells, without rucaparib", "result": "125% (inactive)"}, {"measurement": "viability", "setting": "[10]; at 0.000305 µM, OCI-P5x cells, with rucaparib 20 µM, 100% = cells with rucaparib alone", "result": "108% (inactive)"}, {"measurement": "viability", "setting": "[10]; at 0.000305 µM, OCI-P5x cells, without rucaparib", "result": "104% (inactive)"}, {"measurement": "viability", "setting": "[10]; at 0.00122 µM, OCI-C5x cells, with rucaparib 10 µM, 100% = cells with rucaparib alone", "result": "112% (inactive)"}, {"measurement": "viability", "setting": "[10]; at 0.00122 µM, OCI-C5x cells, without rucaparib", "result": "126% (inactive)"}, {"measurement": "viability", "setting": "[10]; at 0.00122 µM, OCI-P5x cells, with rucaparib 20 µM, 100% = cells with rucaparib alone", "result": "102% (inactive)"}, {"measurement": "viability", "setting": "[10]; at 0.00122 µM, OCI-P5x cells, without rucaparib", "result": "108% (inactive)"}, {"measurement": "viability", "setting": "[10]; at 0.00488 µM, OCI-C5x cells, with rucaparib 10 µM, 100% = cells with rucaparib alone", "result": "106% (inactive)"}, {"measurement": "viability", "setting": "[10]; at 0.00488 µM, OCI-C5x cells, without rucaparib", "result": "106% (inactive)"}, {"measurement": "viability", "setting": "[10]; at 0.00488 µM, OCI-P5x cells, with rucaparib 20 µM, 100% = cells with rucaparib alone", "result": "85.5% (active)"}, {"measurement": "viability", "setting": "[10]; at 0.00488 µM, OCI-P5x cells, without rucaparib", "result": "84.6% (active)"}, {"measurement": "viability", "setting": "[10]; at 0.0195 µM, OCI-C5x cells, with rucaparib 10 µM, 100% = cells with rucaparib alone", "result": "107% (inactive)"}, {"measurement": "viability", "setting": "[10]; at 0.0195 µM, OCI-C5x cells, without rucaparib", "result": "66.6% (active)"}, {"measurement": "viability", "setting": "[10]; at 0.0195 µM, OCI-P5x cells, with rucaparib 20 µM, 100% = cells with rucaparib alone", "result": "68.4% (active)"}, {"measurement": "viability", "setting": "[10]; at 0.0195 µM, OCI-P5x cells, without rucaparib", "result": "66.2% (active)"}, {"measurement": "viability", "setting": "[10]; at 0.0781 µM, OCI-C5x cells, with rucaparib 10 µM, 100% = cells with rucaparib alone", "result": "90.6% (active)"}, {"measurement": "viability", "setting": "[10]; at 0.0781 µM, OCI-C5x cells, without rucaparib", "result": "73.2% (active)"}, {"measurement": "viability", "setting": "[10]; at 0.0781 µM, OCI-P5x cells, with rucaparib 20 µM, 100% = cells with rucaparib alone", "result": "59.9% (active)"}, {"measurement": "viability", "setting": "[10]; at 0.0781 µM, OCI-P5x cells, without rucaparib", "result": "60.2% (active)"}, {"measurement": "viability", "setting": "[10]; at 0.313 µM, OCI-C5x cells, with rucaparib 10 µM, 100% = cells with rucaparib alone", "result": "101% (inactive)"}, {"measurement": "viability", "setting": "[10]; at 0.313 µM, OCI-C5x cells, without rucaparib", "result": "88% (active)"}, {"measurement": "viability", "setting": "[10]; at 0.313 µM, OCI-P5x cells, with rucaparib 20 µM, 100% = cells with rucaparib alone", "result": "44.2% (active)"}, {"measurement": "viability", "setting": "[10]; at 0.313 µM, OCI-P5x cells, without rucaparib", "result": "48.5% (active)"}, {"measurement": "viability", "setting": "[10]; at 1.25 µM, OCI-C5x cells, with rucaparib 10 µM, 100% = cells with rucaparib alone", "result": "85.2% (active)"}, {"measurement": "viability", "setting": "[10]; at 1.25 µM, OCI-C5x cells, without rucaparib", "result": "95.2% (active)"}, {"measurement": "viability", "setting": "[10]; at 1.25 µM, OCI-P5x cells, with rucaparib 20 µM, 100% = cells with rucaparib alone", "result": "24.7% (active)"}, {"measurement": "viability", "setting": "[10]; at 1.25 µM, OCI-P5x cells, without rucaparib", "result": "39.9% (active)"}, {"measurement": "viability", "setting": "[10]; at 5 µM, OCI-C5x cells, with rucaparib 10 µM, 100% = cells with rucaparib alone", "result": "8.03% (active)"}, {"measurement": "viability", "setting": "[10]; at 5 µM, OCI-C5x cells, without rucaparib", "result": "10.2% (active)"}, {"measurement": "viability", "setting": "[10]; at 5 µM, OCI-P5x cells, with rucaparib 20 µM, 100% = cells with rucaparib alone", "result": "8.49% (active)"}, {"measurement": "viability", "setting": "[10]; at 5 µM, OCI-P5x cells, without rucaparib", "result": "4.16% (active)"}]}
{"smiles": "CCN(CC)Cc1ccc2cc(COC(=O)Nc3ccc(C(=O)NO)cc3)ccc2c1", "values": [{"measurement": "AC50", "setting": "[1]", "result": "5250 nM (active)"}, {"measurement": "AC50", "setting": "[2]", "result": "11800 nM (active)"}, {"measurement": "AC50", "setting": "[3]", "result": "2640 nM (active)"}, {"measurement": "AC50", "setting": "[4]", "result": "5260 nM (active)"}, {"measurement": "AC50", "setting": "[5]", "result": "2630 nM (active)"}, {"measurement": "AC50", "setting": "[6]", "result": "1660 nM (active)"}, {"measurement": "AC50", "setting": "[7]", "result": "1660 nM (active)"}, {"measurement": "AC50", "setting": "[8]", "result": "1480 nM (active)"}, {"measurement": "IC50", "setting": "[9]", "result": "18600 nM (active)"}, {"measurement": "fold change", "setting": "[11]; stronger effect = lower value, cell number ratio, induced over uninduced", "result": "1.01 (inactive)"}, {"measurement": "fold change", "setting": "[11]; measured here: relative caspase fold change +Dox/-Dox", "result": 0.529}, {"measurement": "cell count", "setting": "[11]; measured here: total cells with miR-34 induction, stronger effect = lower value", "result": 1260}, {"measurement": "cell count", "setting": "[11]; measured here: total cells without miR-34 induction", "result": 1250}, {"measurement": "z-score", "setting": "[12]; MELAS cybrid survival, CellTiter-Glo 48 h, stronger effect = higher value", "result": "1.32 (inactive)"}, {"measurement": "z-score", "setting": "[12]; Rieske KO mouse fibroblast survival, CellTiter-Glo 72 h", "result": -3.38}]}
